# Shown are actives, neighbours in structure and some others; about 2% of the full set was active somewhere.
# HTT cytoprotect: protects HTT-Q103 PC12 cells, measured by ATP. PC12 HTT-Q103 induced, cytoprotection, ATP luminescence, 40 h. Potency, µM (highest dose often 56.4 µM), usual class: activators. 0.14% of 230,000 active; further: nearly all actives have a fitted effect of over 45% in size
#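 Huntington model: PC12 line, ecdysone-inducible HTTQ103 exon1–GFP, tebufenozide 100 nM. Test articles in a dose series. Endpoint luminescence from cellular ATP.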
# Coupling enz: coupling enzyme interference in Giardia aldolase counter-screen. coupling enzyme system counterscreen, AmpLite Red fluorescence. activity change, negative = inhibition, % at 58.2 µM, hits read low. 0.67% of 290,000 active; in the data active means activity change below about -30%
#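 Coupling enzymes only (glyceraldehyde-3-phosphate) + compound, at 57.5 uM final, 10 min RT; add substrate/coupling/AmpLite Red mix, 20 min RT; fluorescence ex 525/em 598 nm. Actives flag coupling-system interference.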
# TR SRC2 fluor cs: counter-screen for TRb-SRC2 inhibitors: fluorescence interference; TRb/SRC2 Texas Red total fluorescence interference; Potency, µM (series often up to 106 µM); 0.29% of 280,000 active; AID 1479; active means well fitted curve in either direction with a large enough effect; inconclusive means small, poorly fitted or top-dose-only effect
#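 Human TRb ligand-binding domain at 0.6 uM with 20 nM Texas Red SRC2 peptide in Tris buffer containing 1 uM T3 and 5% DMSO, incubated with compound 5 h at ambient temperature. Total fluorescence (555/632 nm) calculated as parallel + 2 × perpendicular.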
# TRb SRC2 PPI: disrupts binding of human TR beta to SRC2; P10828; Potency, µM (titrated, usually from 106 µM), usual class: inhibitors; 0.065% of 280,000 active; AID 1469; TRbeta-SRC2 peptide binding, fluorescence polarization; receptor liganded with 1 µM T3; further: nearly all actives have a fitted effect of over 50% in size
#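 Each compound concentration gave % activity, normalized to unbound and bound Texas Red SRC2 controls, from polarization read after 5 hr ambient incubation with T3-loaded human TRb LBD.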
# HTT aggregate: reduces HttQ103-GFP aggregates in PC12 cells. 1.1% of 220,000 active. Potency, µM (top dose mostly 46.1 µM), hits mostly inhibitors. PC12 HttQ103-GFP aggregates, Acumen cytometry, 40 h; further: nearly all actives have a fitted effect of over 60% in size
#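 Read-out: GFP aggregate count by laser scanning cytometer (488 nm excitation, 500-530 nm emission, 1–25 µm objects >6 SD above background). Cells: PC12, inducible HTTex1-Q103-GFP, 100 nM tebufenozide; compounds titrated.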
# KDM4E inh: inhibitors of human JMJD2E histone demethylase. JMJD2E catalytic domain, FDH-coupled NADH fluorescence (FDH is formaldehyde dehydrogenase). Potency, µM (series often up to 57.1 µM), most hits filed as inhibitors. AID 2147. 1.6% of 230,000 active. B2RXH2; active means well fitted inhibition curve with a large enough effect, not every such curve was filed as active; inconclusive means small, poorly fitted or top-dose-only effect, or another doubt; inactive means no such curve, though single readings can be large or run the other way; further: nearly all actives have a fitted effect of over 50% in size
# Target sequence (B2RXH2 1-337 limits assumed): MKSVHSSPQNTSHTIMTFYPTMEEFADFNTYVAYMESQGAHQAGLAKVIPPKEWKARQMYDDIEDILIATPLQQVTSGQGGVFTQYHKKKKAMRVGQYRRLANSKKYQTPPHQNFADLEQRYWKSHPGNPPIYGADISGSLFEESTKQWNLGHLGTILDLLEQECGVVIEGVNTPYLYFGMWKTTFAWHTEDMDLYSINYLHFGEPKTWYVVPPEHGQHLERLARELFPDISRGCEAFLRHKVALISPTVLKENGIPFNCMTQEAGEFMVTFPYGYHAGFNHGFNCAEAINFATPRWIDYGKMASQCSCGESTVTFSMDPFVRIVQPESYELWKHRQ
# Hits are given with their value; 0 = inactive; ? = inconclusive; - = no result given; ! = a repeat was not active; [ ] = remark or other dose. Unless noted, the call rests on the fitted dose curve; in most records, active means well fitted curve in the direction sought with a large enough effect; inconclusive means small, poorly fitted or top-dose-only effect, or another doubt; inactive means no such curve, though single readings can be large; an effect the other way counts as inactive or inconclusive.
SMILES,HTT cytoprotect,Coupling enz,TR SRC2 fluor cs,TRb SRC2 PPI,HTT aggregate,KDM4E inh
N#CC1c2ccccc2C=CN1C(=O)c1ccccc1 (centres undefined),0[10 µM],0,0,0,0[9.22 µM],0
CCSc1nnc(NC(=O)C(NC(=O)c2ccc(Cl)cc2)C(C)C)s1 (centres undefined),-,0,0,0,32µM,?
CS(=O)(=O)c1nc(-c2ccccc2)cc(C(F)(F)F)n1,?,0,0,0,4.47µM,0
O=C(NCCCN1CCOCC1)c1ccccc1,0,0,0,0,0,?
CN(Cc1cc(Br)cc(Br)c1O)Cc1c(O)ccc2ccccc12,0[10 µM],-,-,-,-,-
O=C(Nc1nnc(-c2ccccc2Cl)o1)c1ccc(S(=O)(=O)N2CCCCCC2)cc1,0,0,0,0,10µM,0
CCN(CC)c1ccc2c(c1)oc(=O)c1c(Cl)cc(=O)oc12,0,0,0,0,12.6µM,0
Cc1ccc(C(C(=O)NC2CCCC2)N(C(=O)CCC(=O)Nc2cc(C)on2)c2ccccc2)cc1 (centres undefined),0[10 µM],0,0,0,0,0
Cc1nc2ccccc2n1CC(O)COc1ccc(C(=O)O)cc1 (centres undefined),-,-,0,0,-,-
COC(=O)CCCC1=CC2=C(c3ccccc3)C(=O)C(C)(OC(=O)C3CCCC3)C(=O)C2=CN1Cc1ccco1 (centres undefined),0[10 µM],0,0[11.2 µM],0[11.2 µM],0[9.22 µM],18µM
NC(=O)c1sc2nc(-c3ccccc3)c3c(c2c1N)CCCC3,0,0,0,0,6.3µM,?
O=C(CCn1c(=O)c2ccccc2n(Cc2cccc(Cl)c2)c1=O)NCCc1ccccc1,-,-,0,0,-,-
O=C1C(=O)N(CNc2cccnc2)c2ccccc21,0[10 µM],-36.7,0,0,0,0
COc1ccc(Oc2ccc(/C=C/C(=O)c3ccc(O)cc3)cc2[N+](=O)[O-])cc1,-,0,0,0,12.6µM,0
Cc1cc(C(=O)N/N=C/c2cc(Br)cc(Br)c2OC(=O)c2ccccc2)n[nH]1,0[10 µM],0,0,0,4.5µM,0
COc1cc2c(cc1OC)CN(c1nc(CN3CCCCC3)nc3sc4c(c13)CCCC4)CC2,-,0,0,0,28µM,0
O=C(Nc1ccc(F)cc1Cl)c1cnc(N2CCOCC2)c2ccccc12,-,-,11µM[quencher],0,-,-
Cc1cc(=O)n(Cc2ccccc2)c(O)c1C#N,-,0,-,-,-,-
Cc1c(NC(=S)N/N=C/c2ccc([N+](=O)[O-])cc2O)c(=O)n(-c2ccccc2)n1C,0[10 µM],0,0,0,0[9.22 µM],10µM
Cn1cc(C[C@H](C(=O)O)N2C(=O)c3ccc(C(=O)O)cc3C2=O)c2ccccc21,-,0,0,0,-,-
CC(CN1c2ccccc2Sc2ccccc21)N(C)C (centres undefined),0,0,0,0,28µM!,0
CCCCn1c(SCC(=O)NCc2ccco2)nc2c(sc3ccccc32)c1=O,0,0,0,0,0[1.84 µM],7.08µM
CCCn1c(CNc2ccc(Br)cc2)nc2ccccc21,0,0,0,0,11.2µM,0
CCC1CCCCN1S(=O)(=O)c1ccc(NC(=O)c2nc(S(C)(=O)=O)ncc2Cl)cc1 (centres undefined),-,0,-,-,-,-
NC(=O)C(=CNc1nc(-c2ccc(Cl)c(Cl)c2)cs1)C(N)=O,0[10 µM],0,0,0,0[9.22 µM],7.94µM
SMILES,HTT cytoprotect,Coupling enz,TR SRC2 fluor cs,TRb SRC2 PPI,HTT aggregate,KDM4E inh
Cc1c(Cl)cccc1NC(=S)NNc1ncc(C(F)(F)F)cc1Cl,0,0,0,0,13µM,0
O=C(/C=C/c1ccccc1)NC(NC(=S)Nc1ccc(Cl)cc1)C(Cl)(Cl)Cl (centres undefined),0,0,0,0,0,0
COCCNc1nc2c(c(=O)n(C)c(=O)n2C)n1Cc1cccc(C)c1,0[10 µM],0,0,0,16µM,0
CC[C@@H]1Cn2c(c3nc(-c4ccccc4)nc-3n(C)c2=O)N1,0,0,0,0,-,?
O=C(O[C@@H]1Cc2c(O)cc(O)cc2OC1c1ccc(O)c(O)c1)c1cc(O)c(O)c(O)c1 (some centres undefined),-,0,0,0,-,7.08µM
O=C1c2c(O)cc(O)cc2O[C@H](c2ccc(O)c(O)c2)C1O (some centres undefined),-,0,0,0,-,-
COc1ccc(-n2nc(C#N)c(Cl)cc2=O)cc1,0[10 µM],0,0,0,25µM,0
O=C(O)CCCNc1cc(N2CCN(C3CCCCC3)CC2)c2noc3c2c1C(=O)c1ccccc1-3,-,-,39.8µM[fluorescent],0,-,-
CC(=O)NC1(c2ccc(F)cc2)CCN(C(=O)Nc2ccc(F)cc2F)CC1,0[10 µM],0,0,0,3.16µM,0
CCOC(=O)c1ccc2c(c1)N(CC(=O)N(C)c1ccccc1)C(=O)c1ccccc1S2,-,-,0,0,-,-
C/C(=N\NC(N)=S)C12CC3CC(CC(C3)C1)C2,3.16µM,0,0,0,0,0
C[C@H]1Cc2c(COc3ccccc3)nc3c(c2CO1)CN(C(=O)c1cc(I)ccc1F)CC3,0[10 µM],0,0[11.2 µM],0[11.2 µM],-,0[11.4 µM]
Cc1ccc2c(c1)sc(C)[n+]2CCCS(=O)(=O)[O-],0,0,0,0,0,0
CCOC(=O)C(NC(=O)NC1CCCCC1)(c1ccccc1)C(F)(F)F (centres undefined),0,0,0,0,0,0
Cc1cc(C)cc(Oc2c(C(F)(F)F)oc3c(CN4CCCC(C)C4)c(O)ccc3c2=O)c1 (centres undefined),-,-,0,0,-,-
c1ccc(CN2CCN(C3=Nc4cccc5cccc3c45)CC2)cc1,0,0,0,0,0,0
CCOc1ccc(NC(=O)N(Cc2ccc(CC)cc2)Cc2cn[nH]c2-c2ccc(OC)cc2)cc1,-,-,0,0,-,-
O=C1C=C(O)c2c(O)cccc2C1=O,0[10 µM],0,0,0,0[9.22 µM],6.3µM
CC(C)OCCCNc1ncnc2c1[nH]c1ccccc12,0[1.9 µM],0,0,0,7.08µM,?
O=C(OC1Cc2c(O)cc(O)cc2OC1c1cc(O)c(O)c(O)c1-c1c(C2Oc3cc(O)cc(O)c3CC2OC(=O)c2cc(O)c(O)c(O)c2)cc(O)c(O)c1O)c1cc(O)c(O)c(O)c1 (centres undefined),-,0,0,0,-,11.2µM
Nc1ncnc2c1ncn2[C@@H]1CCCO1,0[1.9 µM],-,-,-,-,-
Cc1ccccc1NC(=S)NCCO,0,0,0,0,0,0
CCOC(=O)c1nc(N)c(C(=O)OCC)[nH]1,0,0,0,0,3.5µM,?
CCOc1ccc(-c2nonc2NC(=O)COc2ccccc2)cc1,-,-,?,0,-,-
C=CCC1C=CC(Oc2ccc(OC)cc2)C(COC(=O)c2ccc(Br)cc2)O1 (centres undefined),0[10 µM],0,0[11.2 µM],0[11.2 µM],-,-
SMILES,HTT cytoprotect,Coupling enz,TR SRC2 fluor cs,TRb SRC2 PPI,HTT aggregate,KDM4E inh
COc1ccc(C(=O)C2CCN(C(=S)Nc3ccc(F)cc3)CC2)cc1,2.5µM,0,0,0,0,0
CCOc1ccc(CNC(=O)c2cnc3sc(N4CCOCC4)nn3c2=O)cc1OC,-,-,1995µM[quencher],?,-,-
Nc1c(C(=O)NC2CC2)c2nc3ccccc3nc2n1-c1ccc2c(c1)OCO2,0[0.074 µM],0,0,0,?,?
O=C(Cn1cnc([N+](=O)[O-])n1)N/N=C/c1cc(Cl)ccc1O,0,0,0,0,11µM,22µM
O=C(c1csnn1)N1CCC2(CCCN(C(c3ccccc3)c3ccccc3)C2)CC1,0,0,-,-,-,-
COc1ccc(-c2c(C)nn3c(C(F)(F)F)cc(-c4ccccc4)nc23)cc1OC,-,-,0,0,-,-

# Compound activity: PubChem BioAssay, National Center for Advancing Translational Sciences (NCATS)
